# Data reported in PubChem BioAssay AID1851 (National Center for Advancing Translational Sciences (NCATS), 2009).
# Where “and” joins values, the source holds several entries; their conditions need not be identical. Equal entries are not always repeated. Out of some 16,000 compounds screened, about 5,800 (36%) were called active. About 23% were inconclusive and are not listed. The list shows a part of the results. A number with no mark means an inactive call. Calls come from the whole dose curve; as a rule, active = well fitted curve in the direction sought with a large enough effect; inconclusive = small, poorly fitted or top-dose-only effect, or effect the other way; inactive = no such curve, though single readings can be large or run the other way.
# Biological target: Cytochrome P450 2C19 (Homo sapiens) (UniProt P33261)
# Assay: Cytochrome panel assay with activity outcomes
# Settings: recombinant CYP, pro-luciferin dealkylation, luminescence, p450-cyp2c19; series mostly up to 57.1 µM; activity, negative = inhibition: at the top concentration
# % is set by controls: 0 for no effect and ±100 for the full control effect.
# Sequence of Cytochrome P450 2C19 (Homo sapiens) (P33261 whole entry, looked up): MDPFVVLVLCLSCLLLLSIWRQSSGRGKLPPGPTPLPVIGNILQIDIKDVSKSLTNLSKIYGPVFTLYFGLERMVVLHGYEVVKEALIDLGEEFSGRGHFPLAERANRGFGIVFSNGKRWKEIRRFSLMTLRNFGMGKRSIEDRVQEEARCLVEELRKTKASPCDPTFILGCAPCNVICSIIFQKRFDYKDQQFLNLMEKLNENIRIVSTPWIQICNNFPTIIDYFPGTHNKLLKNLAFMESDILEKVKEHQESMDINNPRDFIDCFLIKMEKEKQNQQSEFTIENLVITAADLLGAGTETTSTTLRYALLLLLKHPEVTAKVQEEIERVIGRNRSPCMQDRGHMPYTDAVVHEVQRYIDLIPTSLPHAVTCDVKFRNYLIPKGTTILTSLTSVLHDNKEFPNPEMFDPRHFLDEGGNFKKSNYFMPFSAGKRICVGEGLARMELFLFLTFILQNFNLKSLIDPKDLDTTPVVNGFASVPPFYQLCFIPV
SMILES,"activity, negative = inhibition",AC50
COC(=O)N1CCC2(CCCN(C(=O)Nc3cccc(F)c3)C2)CC1,–,inactive
O=c1cc(CSc2nnc(-c3cccnc3)n2-c2ccccc2F)nc2sccn12,11.8%,–
CN(C)c1ncc2nc(-c3ccc(F)cc3)c(=O)n(Cc3ccc(F)cc3)c2n1,15.8%,–
CCOC(=O)c1cc(C#N)c(Oc2ccccc2OC)nc1-c1ccccc1,–,6.31 µM (active)
Cc1nc(Oc2ccc(Cl)cc2)c2oc3ccccc3c2n1,–,2 µM (active)
Cc1ccccc1C(=O)N1CCN(c2ccc([N+](=O)[O-])c(N3CCOCC3)c2)CC1,–,15.8 µM (active)
CCNc1ncc2nc(-c3cn(C)c4ccccc34)c(=O)n(Cc3ccc(F)cc3)c2n1,-44.7%,–
Cc1cc2nc(-c3ccc(SCC(=O)N4CCc5ccccc54)nc3)[nH]c2cc1C,–,3.98 µM (active)
N#Cc1cccc(NC(=O)N2CC[C@@]3(CCCNC3)C2)c1,-30.4%,–
Nc1nnc(SCCOc2cccc(Br)c2)s1,–,3.98 µM (active)
Cc1cc(C2C(C#N)=C(N)OC3=C2C(=O)CC(C)(C)C3)c(C)s1 (stereo not given),–,4.47 µM (active)
C=C(C)C1CC=C(C)/C(=N/NC(=O)c2ccc(NC(=O)c3cccc(C)c3)cc2)C1 (stereo not given),–,1.41 µM (active)
COc1ccc(-n2c(N)c(C(=O)NCc3ccco3)sc2=S)cc1,–,17.8 µM (active)
CCNc1ncc2nc(CCc3ccccc3)c(=O)n(CCC#N)c2n1,–,15.8 µM (active)
CCN1C(=O)[C@H]2[C@H]3[C@H](O)[C@H](O)C/C(=N/OC[C@@H](O)[C@H]4O[C@H]5OC(C)(C)O[C@H]5[C@@H]4O)[C@@H]3CC[C@@H]2C1=O,15% [at 11.4 µM],–
c1csc(CNc2ncncc2-c2ccoc2)c1,–,15.8 µM (active)
CN1CCN(c2cc(-c3ccccc3C(F)(F)F)ncn2)CC1,–,10 µM (active)
Cc1cnn(-c2cc(N/N=C/c3ccccc3F)ncn2)c1,-20.9%,–
COC(Cc1nnc(SC)n1-c1ccccc1)OC,-17%,–
CC(C)CC1CC(=O)OC1(C)C(=O)CSc1nc2ccccc2s1 (stereo not given),–,7.94 µM (active)
CC(=O)N(CC(O)CN(C(C)=O)c1c(I)c(C(=O)NC[C@@H](O)CO)c(I)c(C(=O)NC[C@@H](O)CO)c1I)c1c(I)c(C(=O)NC[C@@H](O)CO)c(I)c(C(=O)NC[C@@H](O)CO)c1I,-17% [at 25.6 µM],–
N#Cc1cccc(NC(=O)N2CCCC3(CCN(C(=O)c4cnccn4)CC3)C2)c1,-28%,–

SMILES,"activity, negative = inhibition",AC50
O=C(c1cc(C(F)(F)F)cc(C(F)(F)F)c1)N1CCC[C@@]2(CCN(c3ccccc3)C2)C1,-33.8%,–
CC(C)CC(C(=O)NCC1CCCO1)N(C(=O)Cn1nnc(-c2ccc(F)cc2)n1)c1cccc(C(F)(F)F)c1 (stereo not given),–,3.55 µM (active)
CCCn1nnc(NC(=O)c2ccc(-c3cccc(Cl)c3)o2)n1,–,20 µM (active)
NC(=O)C1(N2CCCCC2)CCN(C(=O)c2ccc(-n3cnnn3)cc2)CC1,-7.9%,–
NC[C@H](O)C1CCCCCCC1,7.64%,–
Clc1ccc(C(c2nnnn2C2CCCC2)N2CCN(Cc3ccncc3)CC2)cc1 (stereo not given),–,0.224 µM (active)
CN1CCN(c2ncc3nc(-c4cn(C)c5ccccc45)c(=O)n(CCc4ccccc4)c3n2)CC1,31.9%,–
CCCn1c(CC)nc([N+](=O)[O-])c1S(=O)(=O)c1ccccc1,–,14.1 µM (active)
CC(C)NC(=O)c1ccc(-c2cccc(C(F)(F)F)c2)o1,–,7.08 µM (active)
CN1CCCCC1=NCCCn1cnc2c1c(=O)n(C)c(=O)n2C,16.6%,–
Cn1c(SCC(=O)N2CCN(S(=O)(=O)c3ccccc3)CC2)nc2ccccc21,–,15.8 µM (active)
CCC(C)N1C(=O)S/C(=C/c2ccc(Sc3nc4ccccc4[nH]3)o2)C1=O (stereo not given),–,1.12 µM (active)
CN(C)C(=O)c1ccc(-c2ccc3ncnc(NCCN4CCOCC4)c3c2)cc1,9.58%,–
CCOCCCn1cnc2c([nH]c3cc(OC)ccc32)c1=O,–,1.41 µM (active)
Cc1ccc(CSc2nnc(C(F)(F)F)n2Cc2ccc(F)cc2)cc1,–,2.82 µM (active)
COCCn1c(=O)c(-c2cccc(C#N)c2)nc2cnc(N3CCNCC3)nc21,-35.5%,–
COc1ccc(-c2cn3c(C)c(C(=O)NCCN4CCOCC4)sc3n2)cc1,-22.6%,–
CC(C)CN1CCC2(CC1)CCN(C(=O)c1cc(C(F)(F)F)cc(C(F)(F)F)c1)CC2,14.1%,–
CCOc1cc(/C=N/O)cc(Cl)c1OC,–,20 µM (active)
Cn1ccnc1C[C@@](C)(O)c1ccccc1,-6.82% [at 11.4 µM],–
Clc1cccc(Nc2nnc(-c3ccccc3)c3ccccc23)c1,–,0.794 µM (active)
O=c1ccc(NS(=O)(=O)c2ccc(Cl)cc2)cn1Cc1ccc(Cl)c(Cl)c1,–,0.251 µM (active)

SMILES,"activity, negative = inhibition",AC50
CCc1ccc2[nH]c(O)c(N=Nc3nc(-c4ccccc4)cs3)c2c1,–,15.8 µM (active)
COc1ccc(NC(=O)c2cc3n(n2)C(C(F)(F)F)CC(c2ccc4c(c2)OCO4)N3)cc1OC (stereo not given),-24.3%,–
O=C(c1csnn1)N1CCC2(CC1)CCN(c1ccccc1)CC2,-19.6%,–
O=C1CCCN1CC(CN1CCOCC1)Sc1nnnn1-c1ccccc1 (stereo not given),–,14.1 µM (active)
COc1ccc(C2C(=O)N(CCc3ccccc3)CC(=O)N2C2CCCC2)cc1 (stereo not given),–,11.2 µM (active)
Cn1c(=O)c(-c2ccc(F)cc2)nc2cnc(N3CCOCC3)nc21,-19.9%,–
N#CCCn1c(=O)c(-c2cccs2)nc2cnc(Nc3ccccc3)nc21,–,inactive
N#Cc1c(N2CCN(C(=O)c3ccccc3Cl)CC2)nc(-c2ccccc2)c2c1CCCC2,–,3.98 µM (active)
O=C(Nc1ccccc1)c1cc([N+](=O)[O-])ccc1Cl,–,0.794 µM (active)
CCN(CC)CCNC(=O)c1cc(Br)c(N)cc1OC,-17.9% [at 25.6 µM],–
CCNc1nnc(-c2ccncc2)s1,–,5.01 µM (active)
C/C(CCC(=O)OC[C@@H]1O[C@H](C#Cc2ccccc2)C=C[C@@H]1Oc1ccc(C)cc1)=N/O[C@@H](C)c1cn([C@H](CO)Cc2ccccc2)nn1,–,3.98 µM (active)
CCOC(=O)Cc1csc(NC(=O)c2ccc(Cl)nc2)n1,–,10 µM (active)
COc1ccc(C(=O)NNC(=S)NC(=O)c2ccco2)cc1,-61.5%,–
CC(=NCC(=O)O)c1ccccc1,0.942% [at 11.4 µM],–
Cc1ccc(S(=O)(=O)NCCn2c(C)cc3ccccc32)cc1,–,1 µM (active)
Cc1cc(C)c(S(=O)(=O)NCC2CCC(C(=O)NCc3ccc4c(c3)OCO4)CC2)c(C)c1 (stereo not given),–,6.31 µM (active)
O=C(CCOc1ccccc1)Nc1ccccc1,–,3.55 µM (active)
O=C1C=C[C@@H](O)[C@H]2[C@@H]3C(=O)N(c4cccc(Oc5ccccc5)c4)C(=O)[C@@H]3CC[C@H]12,-33.5% [at 11.4 µM],–
Cc1ccc(Sc2cc(Cl)nc(N)n2)cc1,15.3%,–
COc1ccc(-c2ccc3c(n2)CCCN3C[C@H](O)CN2CCCc3nc(-c4ccc(Br)cc4)ccc32)cc1,0.393% [at 11.4 µM] and -39.5% [at 11.4 µM],–
